Test results taken from PubChem BioAssay AID1159580 (chemical genetic matrix, 2015).
Out of some 5,500 compounds screened, about 2,000 (36%) were called active. Not shown: some 18% with an inconclusive outcome. Rule as the data show it: active = normalized growth mostly below about 0.91 (no sharp cut-off); inconclusive = no clear call, values can overlap the other calls; inactive = mostly above about 0.92. Some of the results follow.

Assay: chemical genetic growth profiling, strain panel (AID 1159580);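 also: tested at 20 µM; growth read once vehicle control cultures reached saturation at 30 °C; 1 = growth at the plate median or of vehicle wells; lower values mean less growth of the strain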
Settings: S. cerevisiae deletion strains, growth OD

Measured: normalized growth

CCCCCCCCCCCC1=C(O)C(=O)C=C(O)C1=O
inactive: locus YBR021W, strain FUR4, active compounds read low 0.916 | locus YBR229C, strain ROT2, active compounds read low 1 | locus YDL005C, strain med2, active compounds read low 0.961 | locus YDL040C, strain nat1, active compounds read low 0.95 | locus YDL101C, strain DUN1, active compounds read low 0.994 | locus YDL134C, strain PPH21, active compounds read low 0.956 | locus YDR318W, strain mcm21, active compounds read low 0.955 | locus YDR388W, active compounds read low 0.98 | locus YER016W, strain bim1, active compounds read low 0.944 | locus YER110C, active compounds read low 0.976 | locus YER155C, strain BEM2, active compounds read low 0.925 | locus YER167W, strain BCK2, active compounds read low 0.952 | locus YGL240W, strain doc1, active compounds read low 0.923 | locus YGL248W, strain PDE1, active compounds read low 0.92 | locus YGR252W, strain gcn5, active compounds read low 0.95 | locus YHR079C, strain IRE1 (second series), active compounds read low 0.991 | locus YHR094C, strain hxt1, active compounds read low 0.994 | locus YIL073C, strain SPO22, active compounds read low 0.933 | locus YIR030C, strain dcg1, active compounds read low 0.972 | locus YJL129C, strain trk1, active compounds read low 0.999 | locus YJL134W, strain LCB3, active compounds read low 0.984
active: locus YAL013W, strain DEP1, active compounds read low 0.662 | locus YAL021C, strain ccr4, active compounds read low 0.835 | locus YAL026C, strain drs2, active compounds read low 0.394 | locus YAL030W, strain snc1, active compounds read low 0.889 | locus YBL061C, strain skt5, active compounds read low 0.795 | locus YBR009C, strain hhf1, active compounds read low 0.853 | locus YBR023C, strain chs3, active compounds read low 0.815 | locus YBR171W, strain sec66, active compounds read low 0.853 | locus YBR231C, strain swc5, active compounds read low 0.77 | locus YBR279W, strain paf1, active compounds read low 0.762 | locus YCL011C, strain gbp2, active compounds read low 0.822 | locus YCL016C, strain dcc1, active compounds read low 0.886 | locus YCL029C, strain bik1, active compounds read low 0.89 | locus YCL061C, strain MRC1, active compounds read low 0.628 | locus YCL069W, strain vba3, active compounds read low 0.538 | locus YCR088W, strain abp1, active compounds read low 0.723 | locus YDL035C, strain GPR1, active compounds read low 0.525 | locus YDL074C, strain BRE1, active compounds read low 0.365 | locus YDL185W, strain tfp1, active compounds read low 0.503 | locus YDL192W, strain arf1, active compounds read low 0.834 | locus YDR001C, strain nth1, active compounds read low 0.786 | locus YDR069C, strain doa4, active compounds read low 0.692 | locus YDR101C, strain arx1, active compounds read low 0.871 | locus YDR137W, strain rgp1, active compounds read low 0.81 | locus YDR150W, strain NUM1, active compounds read low 0.673 | locus YDR159W, strain sac3, active compounds read low 0.822 | locus YDR162C, strain NBP2, active compounds read low 0.338 | locus YDR195W, strain ref2 0.853 | locus YDR297W, strain sur2, active compounds read low 0.87 | locus YDR334W, strain swr1, active compounds read low 0.259 | locus YDR335W, strain msn5, active compounds read low 0.599 | locus YDR392W, strain spt3, active compounds read low 0.16 | locus YDR502C, strain sam2, active compounds read low 0.886 | locus YEL003W, strain gim4, active compounds read low 0.851 | locus YEL037C, strain rad23, active compounds read low 0.467 | locus YEL061C, strain CIN8 (second series), active compounds read low 0.493 | locus YEL061C, strain CIN8, active compounds read low 0.665 | locus YER015W, strain faa2, active compounds read low 0.748 | locus YER111C, strain swi4, active compounds read low 0.265 | locus YER155C, strain BEM2 (second series), active compounds read low 0.615 | locus YFR010W, strain ubp6, active compounds read low 0.507 | locus YGL078C, strain dbp3, active compounds read low 0.822 | locus YGL086W, strain mad1, active compounds read low 0.798 | locus YGL167C, strain pmr1, active compounds read low 0.882 | locus YGL173C, strain kem1, active compounds read low 0.703 | locus YGL227W, strain vid30, active compounds read low 0.909 | locus YGL253W, strain hxk2, active compounds read low 0.359 | locus YGR078C, strain PAC10, active compounds read low 0.684 | locus YGR135W, strain pre9, active compounds read low 0.888 | locus YHR013C, strain ard1, active compounds read low 0.743 | locus YHR027C, strain rpn1, active compounds read low 0.605 | locus YHR030C, strain SLT2, active compounds read low 0.596 | locus YHR129C, strain ARP1, active compounds read low 0.67 | locus YHR142W, strain chs7, active compounds read low 0.274 | locus YHR200W, strain rpn10, active compounds read low 0.89 | locus YIL066C, strain RNR3, active compounds read low 0.856 | locus YIL125W, strain kgd1, active compounds read low 0.623 | locus YJL092W, strain hpr5, active compounds read low 0.684 | locus YJL095W, strain BCK1 (second series), active compounds read low 0.88 | locus YJL095W, strain BCK1, active compounds read low 0.68 | locus YJL115W, strain asf1, active compounds read low 0.72 | locus YJL154C, strain vps35, active compounds read low 0.521 | locus YJL164C, strain tpk1, active compounds read low 0.83 | locus YJL166W, strain qcr8, active compounds read low 0.792
